From PubChem BioAssay
This is a sample that favours compounds with a hit; in the whole collection about 3.5% have one here.
GPR151 ag: human GPR151 activation; Q8TDV0; PathHunter beta-arrestin GPR151 cells, luminescence; activation, % at 11.2 µM; actives 1% (n = 650,000); AID 1508602; in the data active means activation above about 4.9%;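 further: 0% = median of compound wells and 100% = cells with positive control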
TEAD-YAP inh: TEAD-YAP interaction inhibition; HEK-TIYL cells, TEAD-Gal4/YAP UAS-luciferase luminescence; inhibition, % at 9.12 µM; actives 1.4% (n = 640,000); in the data active means inhibition above about 32%;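 further: 0% = median of test compound wells and 100% = reference inhibitor wells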
MITF primary: blocks human microphthalmia-associated transcription factor; O75030; AlphaScreen MITF homodimerization, bead proximity signal; inhibition, % at 2.6 µM; actives 0.91% (n = 650,000); AID 1259374; in the data active means inhibition above about 50%;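 further: 0% = vehicle wells with protein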
FBW7 act: human FBW7 E3 ligase activation, primary screen | Q969H0 | AlphaScreen FBW7–phospho-cyclin E peptide binding, activator screen | normalized activity (activation), % at 26.1 µM | actives 0.13% (n = 650,000) | AID 1259310; in the data active means normalized activity above about 1.9%;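 further: purified mutant Fbw7 with reduced substrate affinity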
Target sequence (Q969H0 whole entry, looked up): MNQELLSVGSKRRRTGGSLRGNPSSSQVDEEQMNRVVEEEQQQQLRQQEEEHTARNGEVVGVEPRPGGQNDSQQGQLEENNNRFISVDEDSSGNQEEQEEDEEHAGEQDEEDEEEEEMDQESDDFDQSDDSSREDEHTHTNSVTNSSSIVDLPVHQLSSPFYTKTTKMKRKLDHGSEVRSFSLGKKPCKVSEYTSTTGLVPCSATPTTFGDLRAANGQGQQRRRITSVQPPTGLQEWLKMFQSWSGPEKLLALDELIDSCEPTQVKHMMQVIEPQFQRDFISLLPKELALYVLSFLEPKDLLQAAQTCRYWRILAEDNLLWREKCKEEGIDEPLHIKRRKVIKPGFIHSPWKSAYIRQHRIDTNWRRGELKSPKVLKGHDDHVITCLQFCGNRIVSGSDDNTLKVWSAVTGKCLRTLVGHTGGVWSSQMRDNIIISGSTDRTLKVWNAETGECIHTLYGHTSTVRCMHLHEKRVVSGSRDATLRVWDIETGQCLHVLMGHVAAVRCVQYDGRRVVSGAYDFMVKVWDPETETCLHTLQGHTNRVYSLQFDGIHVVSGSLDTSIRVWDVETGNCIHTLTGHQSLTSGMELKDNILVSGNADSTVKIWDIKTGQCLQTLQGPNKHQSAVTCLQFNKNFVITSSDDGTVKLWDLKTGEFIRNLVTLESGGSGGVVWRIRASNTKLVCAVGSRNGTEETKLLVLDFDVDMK
MITF confirm: human MITF inhibition, confirmation. AlphaScreen MITF homodimerization, biotin/His-MITF beads. inhibition, % at 2.6 µM. actives 16% (n = 4,700). shares compounds with MITF primary;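 active means inhibition above a cutoff derived from the DMSO control wells, cut at about 28% in these data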;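 further: 0% = MITF dimer wells with DMSO only; inhibitors lower the bead chemiluminescence by keeping MITF from dimerizing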
AS interf DR: optically interferes with AlphaScreen signal in dose response. shares compounds with MITF primary. AlphaScreen optical interference counterscreen, cell-free. IC50, µM. actives 6% (n = 480). AID 1259373; call rule not given here
AlphaScreen intf2: AlphaScreen optical interference, counter-screen. inhibition, % at 2.6 µM. shares compounds with MITF primary. actives 7.6% (n = 4,700). LysRS AlphaScreen counterscreen, signal interference, triplicate;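 active means inhibition above a cutoff derived from the DMSO control wells, cut at about 30% in these data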
Starred values were filed as active, the others as inactive; nt = not tested or not shown.

SMILES	GPR151 ag	TEAD-YAP inh	MITF primary	FBW7 act	MITF confirm	AlphaScreen intf2	others
CC1=C(C(=O)OC2CCC(C)CC2)C(c2ccccc2Cl)NC(=O)N1 (configuration not stated)	-1	-6	81*	0	11	20
COc1ccc(CN2CCN(Cc3ccc(Cl)cc3)CC2)cc1OC	1	14	74*	0	13	0
CN1CCN(CCOCCOc2ccc(Cl)c(Cl)c2)CC1	-1	10	57*	0	-1	0
O=C1N[C@H](Cc2ccccc2)C(=O)N2CCN(C(=O)c3ccccc3)C[C@H]12	0	5	3	0	nt	nt
Cc1ccc(Oc2ccc(-c3cnc4ccccc4n3)cc2[N+](=O)[O-])c(-n2nc3ccccc3n2)c1	1	-1	6	0	nt	nt
CCc1cc2cc3c(cc2nc1SCC(=O)NC(C)(C)C)OCO3	2	38*	13	0	nt	nt
Cc1cc(OCCN2CCNCC2)cc(C(C)C)c1	2	-3	66*	0	-2	20
C=CCc1cccc(OC)c1OCCCN1CCN(C)CC1	-1	6	78*	0	-9	1
COc1ccccc1OCC#CCn1ccnc1	-1	1	63*	0	10	19
COc1ccc(-c2nc(NCc3ccccc3)c3ncn(-c4ccccc4)c3n2)cn1	-1	8	-1	0	nt	nt
O=C(Nc1c2c(nn1-c1cccc(Cl)c1)CSC2)c1cccc(F)c1	0	4	-1	0	nt	nt
NS(=O)(=O)c1ccc(CNc2ccc3ncc(-c4cccc(C(=O)O)c4)n3n2)cc1	1	0	69*	0	9	11
c1ccc(-c2cnnc(NCCN3CCCC(c4ccccc4)C3)n2)cc1 (configuration not stated)	-1	-3	-6	0	nt	nt
Cc1ccc(CN2CCN(c3ccc([N+](=O)[O-])cc3)CC2)s1	0	2	70*	1	-3	3
COc1ccc(S(=O)(=O)n2c(SCc3cccc(Br)c3)nc3ccccc32)cc1	0	-34	-1	0	nt	nt
CCOc1ccccc1CN1CCCC(C(=O)N2CCCCCC2)C1 (configuration not stated)	-1	27	70*	0	16	18
CCS(=O)(=O)N1CCN(Cc2ccc(OCc3ccccc3)c(OC)c2)CC1	1	0	51*	0	14	10
Clc1cccc(-n2cc(-c3ccccc3)c3c(N4CCN(c5ccccc5Cl)CC4)ncnc32)c1	-2	3	-20	0	nt	nt
Cc1cc(NC(=O)C2CCCN2S(=O)(=O)c2ccc(Cl)cc2)n(C(C)C)n1 (configuration not stated)	-1	-4	-2	0	nt	nt
COc1ccc(OC)c(C2CC(=O)NC3=C2C(=O)CC(c2ccccc2Cl)C3)c1 (configuration not stated)	0	-9	13	0	nt	nt
Cc1ccc2nc(NS(=O)(=O)c3ccc(O)c(C(=O)O)c3)sc2c1	-3	10	65*	0	26	13
CC1CCCC(N2CCN(Cc3ccc([N+](=O)[O-])cc3)CC2)C1 (configuration not stated)	-1	-14	94*	0	-6	-2
CC(=O)Nc1ccc(-c2nc(-c3ccc(NC(C)=O)cc3)c3ccccc3n2)cc1	-1	8	-9	1	nt	nt
N#CC1=C(N)OC2=C(C(=O)CCC2)C1c1cn[nH]c1-c1ccc(F)cc1 (configuration not stated)	0	3	6	0	nt	nt
O=C(CSc1nnc(-c2cccc(Cl)c2)o1)Nc1ccccc1	-2	-40	82*	0	4	15
SMILES	GPR151 ag	TEAD-YAP inh	MITF primary	FBW7 act	MITF confirm	AlphaScreen intf2	others
CCOc1ccc(OCCN2CCOCC2)cc1	1	-18	76*	0	10	15
CC(=O)Nc1nonc1-c1nc2ccccc2n1Cc1c(F)cccc1Cl	-1	-6	3	0	nt	nt
O=C(c1ccccc1F)N1CCN(Cc2cccc(F)c2)CC1	1	-6	54*	0	-3	4
O=C(O)/C=C/c1ccc(O)c(O)c1	0	-5	46	0	nt	nt
O=C(c1ccccc1)c1ccc(OCCCN2CCCC2)cc1	-1	8	53*	0	0	0
CC(Oc1ccc(C#N)cc1)C(=O)NN (configuration not stated)	-1	-4	0	0	nt	nt
COC(=O)CCCC[C@H]1SC[C@H]2NC(=O)N[C@]21O	1	-2	84*	-1	107*	92*
COc1cc(OC)c(OC)cc1CN1CCN(Cc2ccc(OC)c(OC)c2OC)CC1	0	-1	59*	0	2	-2
CN1CCCN(c2cc(-c3ccc(OC4CCCCO4)cc3)ncn2)CC1 (configuration not stated)	0	4	21	0	nt	nt
O=C(Nc1ccc(N2CCN(Cc3ccccc3)CC2)cc1)c1ccco1	0	-4	9	1	nt	nt
CN1CCN(C2CCN(S(=O)(=O)c3ccccc3)CC2)CC1	0	6	59*	0	6	14
CC(NC(=O)CSc1nncs1)C12CC3CC(CC(C3)C1)C2 (configuration not stated)	-1	-8	-3	0	nt	nt
O=C(CSc1nc2ccsc2c(=O)n1Cc1ccccc1Cl)Nc1nccs1	-1	1	3	0	nt	nt
Cc1nnc(NC(=O)CNCCN(C)C)s1	1	-6	-8	0	nt	nt
COC(=O)c1ccc(C2C(C#N)=C(N)Oc3n[nH]c(-c4cccc([N+](=O)[O-])c4)c32)cc1 (configuration not stated)	-1	-3	6	-1	nt	nt
CCCCc1c(C)c(C#N)c2nc3ccccc3n2c1N1CCC(C)CC1	0	-4	53*	0	13	-7
CC(C)C(NC(=O)c1ccoc1)c1nnc2n1CCN(Cc1cc3ccccc3[nH]1)CC2 (configuration not stated)	0	0	69*	0	0	-1
O=C(NCc1cccnc1)c1cc2ccccc2o1	1	-14	52*	0	-5	-2
COc1ccc(C(=O)N2CCN(Cc3cccc4ccccc34)CC2)cc1	3	7	59*	0	6	-4
O=[N+]([O-])c1ccc(CN2CCN(CC3CC4C=CC3C4)CC2)cc1 (configuration not stated)	0	4	63*	0	12	15
OC(COc1ccccc1)CN1CCN(CC(O)COc2ccccc2)CC1 (configuration not stated)	0	10	-10	0	nt	nt
CN1CCCN(CC(=O)N2CCc3ccccc32)CC1	1	-4	78*	-1	4	5
Cn1c(=O)c2c(nc(Cl)n2Cc2c(F)cccc2Cl)n(C)c1=O	2	1	2	0	nt	nt
O=C(c1cc(-c2ccc(Cl)cc2)nc2ccccc12)N1CCOCC1	0	3	-3	0	nt	nt
Cc1ccc(NC(=O)CSc2nnc(NC(=O)COc3ccc(Cl)cc3)s2)cc1	0	1	11	0	nt	nt
CCOc1ccc2nc(N3CCCCC3)sc2c1	-6	53*	3	0	nt	nt
